Assay outcomes (PubChem BioAssay)
BRCA1 expr act – activators of BRCA1 expression; MCF7-BRCA1-FFLuc reporter, luminescence, 48 h; response scale: scaled: vehicle 0%, 10 µM genistein 100%; Potency, µM (titrated, usually from 46.1 µM), for inactives: top-dose activation, hits mostly activators; 380,000 compounds, 1.1% hits; AID 624202; further: potency means the concentration at half of the fitted maximal effect; nearly all actives have a fitted effect of over 80% in size
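Luminescence from a BRCA1-driven firefly luciferase in MCF7 cells was read after 48 h compound exposure at 37 C. Data normalized against DMSO and a 10microM genistein activation control, then curve-fitted across the titration.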
A549 tox – A549 cytotoxicity, counter-screen for Nrf2 inhibitors; AID 504648; A549 ARE-Fluc cells, CellTiter-Fluor viability, 18-24 h; Potency, µM (doses to about 46 µM), for the others: top-dose activity change, negative = cytotoxicity, most hits filed as inhibitors; 390,000 compounds, 0.16% hits; further: potency means the concentration at half of the fitted maximal effect; on the % scale 0 is the no-effect control and ±100 the full control effect
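A549 ARE-Fluc cells in 5% FBS OPTI-MEM, 5000 cells/well, rested 2 h then exposed to compounds in concentration-response for 18-24 h at 37 °C. Viability by CellTiter-Fluor fluorescence (Ex 405/Em 525) after 30 min; luciferase luminescence (BugLite, 15 min, RT) read afterwards.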
Nrf2 ARE act – activators of Nrf2 (ARE) signaling. AREc32 ARE-luciferase reporter (MCF7-derived line), luminescence, 24 h. Potency, µM (top dose mostly 46.1 µM), for the others: at the highest dose activation, most hits filed as activators. 410,000 compounds, 0.31% hits. AID 624171; further: potency means the concentration at half of the fitted maximal effect; % of control where 0% means no effect; nearly all actives have a fitted effect of over 65% in size
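Steps: seed AREc32_Fluc cells (1000/well, 5% FBS OPTI-MEM); incubate overnight at 37 deg C; add 23 nL compound; incubate 24 hr; add Steady-Glo; hold 30 min RT; read luminescence.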
p53 reactivation – re-activators of mutant p53. H1299 p53-A138V BP100-luciferase reporter, luminescence, 24 h. Potency, µM (titrated, usually from 92.2 µM), for the others: top-dose activity change, positive = activation, hits mostly activators. 320,000 compounds, 0.063% hits. AID 504706; further: potency means the concentration at half of the fitted maximal effect; % of control where 0% means no effect; nearly all actives have a fitted effect of over 45% in size
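H1299 (p53-null), stable ts p53-A138V + BP100-Luc; 1000 cells/well, Opti-MEM/10% FBS; cpd 4 pt, 1:5; 24 h, 37 deg C, 5% CO2; detection reagent 10 min RT; luminescence.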
IL2 activator – activates IL-2 in a cell-based reporter assay; IL-2 activation reporter assay, cell-based qHTS; stimulated with anti-CD3/CD4/CD28 beads; in transgenic mouse T cells; activation, % (series mostly up to about 46 µM); 360,000 compounds, 0.065% hits; AID 652025; in the data active means activation above about 50%; inconclusive means mostly about 30% to 49%; further: 0% is about no effect
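Readout: EGFP and DsRed signals by fluorescent plate cytometry. Unstimulated transgenic mouse T cells received compound 60 min before antibody-bead stimulation, then incubated 18 h at 37 degrees C.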
Nrf2 block – inhibitors of Nrf2 signaling | Potency, µM (top dose mostly 46 µM), without a hit: top-dose activity change, negative = inhibition, usual class: inhibitors | A549 ARE-Fluc reporter, luciferase luminescence, 18-24 h | AID 504444 | 360,000 compounds, 2.1% hits; further: potency means the concentration at half of the fitted maximal effect; on the % scale 0 is the no-effect control and ±100 the full control effect; nearly all actives have a fitted effect of over 60% in size
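In this cell-based qHTS, ARE-driven firefly luciferase in A549 cells reports Nrf2 activity; the luminescent signal after BugLite lysis is the measured value, with a prior CellTiter-Fluor read for cell health.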
Starred values were filed as active, the others as inactive; u = inconclusive; x = no result shown; ! = not confirmed by another sample; [ ] = remark or other dose. Only some compounds are listed: those with a hit (about 3.2% of all), similar ones and a draw of the others. Unless noted, the call rests on the fitted dose curve; in most records, active means well fitted curve in the direction sought with a large enough effect; inconclusive means small, poorly fitted or top-dose-only effect, or another doubt; inactive means no such curve, though single readings can be large; an effect the other way counts as inactive or inconclusive.

SMILES | BRCA1 expr act | A549 tox | Nrf2 ARE act | p53 reactivation | IL2 activator | Nrf2 block
COc1cc2c(cc1NC(=O)c1cccc([N+](=O)[O-])c1)oc1ccccc12 | -76.4% | 18.4µM* | 9.0% | u | 0.3 | 16.4µM*
COc1ccccc1OCc1nc(-c2cccc(C)c2)no1 | x | 0.1% | 5.0% | x | x | u
COc1ccc(CCNc2nc(C)cc(=O)[nH]2)cc1OC | 1.0% | 18.7% | -0.5% | x | -2.3 | -9.4%
COc1ccc2c(c1)c1c(c(=O)n(Cc3ccccc3)c(=O)n1CC(=O)Nc1ccccc1OC)n2C | 15.1% | 2.8% | 0.5% | x | x | 7.5%
O=[N+]([O-])c1ccc(N2CCN(C(=S)Nc3cccc(F)c3)CC2)cc1 | -5.3% | -18.3% | 3.8% | -5.7% | -0.3 | 16.4µM*
NS(=O)(=O)c1ccc(N/C=C\C(=O)c2ccc(F)cc2)cc1 | 1µM* | -4.3% | 2.1% | 6.8% | -0.9 | 17.7%
C/C(O)=C\c1nc2ccccc2oc1=O | -44.7% | -5.7% | 15.8µM* | 8.6% | 0.3 | -7.6%
CCOc1ccc(Nc2oc(-c3cccs3)nc2C#N)cc1 | 37.0% | -20.0% | 2.1% | x | -1.3 | 16.4µM*
CC(=O)c1ccc(OC(C)c2nc3ccccc3s2)cc1 (configuration not stated) | 6.31µM* | 1.6% | 5.2% | 23.7% | -1.8 | u
COC(=O)C(Cc1c[nH]c2ccccc12)NC(=O)c1cncc(Br)c1 (configuration not stated) | -44.7% | 7.1% | 0.1% | -3.5% | -3.3 | 1.3%
CC1CC(C)(C)NC(=S)N1CCCC(=O)Nc1ccc2c(c1)OCCO2 (configuration not stated) | 12.6µM* | -4.4% | 2.6% | 0.2% | -3.9 | 6.2%
O=C1c2ccccc2C(=O)N1c1cccc2cnccc12 | x | 6.5% | x | x | x | 10.1%
CC(CCc1ccccc1)NC(=O)CSc1n[nH]c(-c2ccc(F)cc2)n1 (configuration not stated) | x | 0.9% | -0.9% | x | x | x
Cc1ccc(-c2nc3ccccc3[nH]2)cn1 | 7.94µM* | 1.1% | 5.5% | 13.6% | -0.1 | u
CCN1CCN(c2cc(C)c3cc(NC(=O)c4ccc(OC)c(OC)c4)ccc3n2)CC1 | -54.8% | 16.4µM*! | 5.6% | -5.5% | -3.4 | 16.4µM*!
Cc1nnc(SCC(=O)Nc2nsc(-c3ccc(C(C)(C)C)cc3)n2)s1 | 1.12µM* | 7.0% | -0.2% | u | -3.1 | u
CCOC(=O)C1(CCCc2ccccc2)CCN(C(=O)CN2CCOC2=O)CC1 | -4.6% | 2.3% | 0.0% | 1.9% | 1.6 | 1.1%
Cc1ccc2nc(-c3ccc(O)cc3)oc2c1 | 46.5% | 0.6% | -0.1% | x | -0.8 | 6.51µM*
O=C1COCCN1 | x | 0.0% | x | x | x | 12.6%
CC(C)(C)c1ccc(-n2ncc3c2CCCC3NC(=O)C2=NNC(=O)CC2)cc1 (configuration not stated) | -30.6% | -19.1% | 0.8% | -12.6% | -3.7 | 8.2µM*
COc1cc(-c2ccc3ncnc(NCc4ccc(C)o4)c3c2)cc(OC)c1OC | x | -15.0% | x | x | x | u
Cc1cccc(C)c1Nc1c(-c2ccccc2F)nc2cccc(C)n12 | -19.5% | u | 0.2% | x | x | u
CC(=O)Oc1ccccc1-c1nc(/C=C/c2ccccc2)no1 | 60.7% | 0.2% | 11.2µM* | u | -0.3 | u
Cc1cccc(N2CCN(C(=O)COc3ccc4c(C)cc(=O)oc4c3C)CC2)c1C | -38.3% | -8.2% | -0.1% | -4.6% | -4.0 | 16.4µM*
Cc1ccc2oc(C(=O)Nc3c(C(=O)Nc4cccc(Cl)c4)oc4ccccc34)cc(=O)c2c1 | x | 5.2% | -0.1% | x | x | -0.5%
SMILES | BRCA1 expr act | A549 tox | Nrf2 ARE act | p53 reactivation | IL2 activator | Nrf2 block
CC(C)(C)NC(=O)C(c1ccncc1)N(Cc1cccs1)C(=O)Cn1nnc(-c2ccc(F)cc2)n1 (configuration not stated) | -54.5% | -15.1% | 0.6% | -4.7% | -1.4 | 9.2µM*
O=C(Nc1ncc(Cc2ccccc2Cl)s1)c1ccc([N+](=O)[O-])cc1 | 3.5% | 3.9% | 0.2% | -5.3% | -1.3 | -13.5%
COc1ccccc1N1CCN(S(=O)(=O)CCNC(=O)Cc2ccc(Cl)cc2)CC1 | x | 10.2% | 0.4% | x | x | x
CCOc1ccc(C2C(C(=O)Nc3ccc(C)cc3C)=C(C)Nc3c(C(=O)Nc4ccc(C)cc4)cnn32)cc1OC (configuration not stated) | x | 0.2% | -0.8% | x | x | 14.6%
Nc1ccc2oc(-c3ccccc3Cl)cc(=O)c2c1O | 7.08µM* | -4.5% | 15.9% | u | -0.2 | u
COc1cccc(/C=c2/[nH]c(=O)/c(=C\c3cccc(OC)c3OC)[nH]c2=O)c1OC | -3.7% | x | x | x | x | x
CC(=O)c1cn(CC(=O)Nc2c(C)cccc2C)c2ccccc12 | -23.2% | -11.1% | -0.7% | -4.3% | -0.5 | 9.2µM*
CC(=O)c1c(C)oc2c(Cl)cc(NS(=O)(=O)c3cc(C)c(C)cc3C)cc12 | x | -0.7% | -1.1% | x | x | 14.4%
CC(=O)Nc1cccc(S(=O)(=O)N2CCN(S(=O)(=O)c3ccc4c(c3)OCCO4)CC2)c1 | x | -1.8% | x | x | x | u
O=C(NCCc1ccccc1)C(=O)NCC(c1cccs1)S(=O)(=O)c1cccs1 (configuration not stated) | x | 14.7% | 3.9% | x | x | x
CCCCN(CCCC)S(=O)(=O)c1ccc(NC(=O)c2c(-c3ccccc3)noc2C)cc1 | x | 6.3% | 1.6% | x | x | 6.6%
CSc1nsc(SC)c1NC(=O)Nc1ccccn1 | -64.6% | -13.3% | 10µM* | -3.8% | -3.2 | x
COc1ccc2c(c1)CC(C(=O)Nc1c(C)cc(C)cc1C)CO2 (configuration not stated) | x | -1.7% | -0.6% | x | x | x
CCOCCCNC(=O)c1ccc2c(=O)n(CCc3ccccc3)c(=O)[nH]c2c1 | 10.4% | 0.5% | -0.5% | x | x | 4.1%[9.27 µM]
COC(=O)c1c(-c2ccc(C)cc2)csc1NC(=O)C1CC=CCC1C(=O)O (configuration not stated) | 11.2µM* | 2.1% | -0.3% | u | 1.4 | 18.9%
CN(C)CCNC(=O)c1ccc(-n2c(-c3ccccc3)cc3c2CCCC3)cc1 | x | 0.2% | 11.2µM* | x | x | 23.1µM*
COCC(=O)Nc1c(C(=O)Nc2cccc(OC)c2)oc2ccccc12 | u | 8.1% | 2.5% | u | -0.3 | u
COc1ccccc1NC(=O)C12CC3CC(C1)CC(c1ccc(C)cc1)(C3)C2 | -21.8% | -8.9% | -0.3% | 9.7% | -3.8 | u
Nc1nc(Nc2cc(F)cc(F)c2)nc(NC2CCCC2)n1 | x | -7.3% | x | x | x | -15.1%
